Experimental findings from PubChem BioAssay (EPA / NIEHS) are described below.

One may read the AC50 as the midpoint of the concentration-response curve, whichever way the signal moves.

The structures appear in SMILES notation. Inconclusive results are not listed. The source made the active and inactive calls. Rule for the calls: active = hit-call score of the fitted dose curve at least 0.9, where 1 is the maximum; inconclusive = response in the unintended direction; inactive = score below 0.9.

Chain of chimpanzee Androgen Receptor (AR), AR (gene 747460) (O97775 whole entry, looked up): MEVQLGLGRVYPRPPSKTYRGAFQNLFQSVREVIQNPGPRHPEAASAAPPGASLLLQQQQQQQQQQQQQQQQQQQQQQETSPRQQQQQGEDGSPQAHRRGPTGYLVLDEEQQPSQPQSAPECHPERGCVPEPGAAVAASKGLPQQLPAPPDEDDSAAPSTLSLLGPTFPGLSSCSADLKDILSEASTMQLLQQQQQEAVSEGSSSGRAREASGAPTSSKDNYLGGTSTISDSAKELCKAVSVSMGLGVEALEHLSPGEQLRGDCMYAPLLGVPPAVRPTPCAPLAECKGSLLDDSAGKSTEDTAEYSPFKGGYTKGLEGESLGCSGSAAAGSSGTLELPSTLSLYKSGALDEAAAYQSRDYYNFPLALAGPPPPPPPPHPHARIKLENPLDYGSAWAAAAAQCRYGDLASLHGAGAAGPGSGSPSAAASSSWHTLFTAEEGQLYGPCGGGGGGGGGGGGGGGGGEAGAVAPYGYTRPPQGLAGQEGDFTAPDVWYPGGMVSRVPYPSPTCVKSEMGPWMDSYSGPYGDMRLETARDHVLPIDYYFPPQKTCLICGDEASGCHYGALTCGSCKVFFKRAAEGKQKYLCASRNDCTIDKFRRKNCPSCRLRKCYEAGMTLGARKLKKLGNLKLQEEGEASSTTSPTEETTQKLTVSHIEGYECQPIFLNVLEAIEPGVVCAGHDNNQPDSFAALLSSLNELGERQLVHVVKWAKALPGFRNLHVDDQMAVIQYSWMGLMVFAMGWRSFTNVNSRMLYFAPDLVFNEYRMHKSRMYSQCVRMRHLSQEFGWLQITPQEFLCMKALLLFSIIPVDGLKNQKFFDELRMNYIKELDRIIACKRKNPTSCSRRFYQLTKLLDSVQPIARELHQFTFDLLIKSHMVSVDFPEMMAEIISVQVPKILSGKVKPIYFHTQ

The assay addresses chimpanzee Androgen Receptor (AR), AR (gene 747460) (UniProt O97775). Description: NVS_NR_cAR: NovaScreen (NVS) Nuclear Receptor Binding Assay for chimpanzee Androgen Receptor (AR) (AID 2283346).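 Note: a loss of bound radioligand signal versus DMSO counts as binding.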 The procedure:
NVS_NR_cAR is a biochemical, single-readout assay that uses extracted gene-proteins from Sf9/Sf21 in a cell-free assay. Measurements were taken 72 hours after chemical dosing in a 96-well plate.NVS_NR_cAR is one of one assay component(s) measured or calculated from the NVS_NR_cAR assay. It is designed to make measurements of radioligand binding, a form of binding reporter, as detected with scintillation counting signals by Lysate-based radiodetection technology.Data from the assay component NVS_NR_cAR was analyzed into 1 assay endpoint. This assay endpoint, NVS_NR_cAR, was analyzed in the positive analysis fitting direction relative to DMSO as the negative control and baseline of activity. Using a type of binding reporter, loss-of-signal activity can be used to understand changes in the binding as they relate to the gene AR. Furthermore, this assay endpoint can be referred to as a primary readout, because the performed assay has only produced 1 assay endpoint. To generalize the intended target to other relatable targets, this assay endpoint is annotated to the nuclear receptor intended target family, where the subfamily is steroidal.
Binding assays used specific radioligands (tritiated, iodinated) with non-radioactive competitive displacement ligands in agonist or antagonist protocols (as indicated) and various reference compounds and inhibitors to titrate specific binding to receptors and transporters. Most enzyme assays (CYPs, kinases, phosphatases, proteases, HDACs) used recombinant protein and specific substrates (fluorescence mostly, some colorimetric and radioactive) and inhibitors, followed by a biochemical separation of substrate and product. All assays for the biochemical HTS were initially run in duplicate at a single concentration (10 uM for CYP450 assays and 25 uM for all others). […] Each assay was run with positive and negative controls, and concurrent controls on every plate. The follow-up (secondary) screen tested active chemical-pairs in concentration series, as well as a few additional assays not tested in the primary screen, some selected negative inactives, and several cases re-run in the concentration series for confirmatory purposes.
With `Oc1cc(Cl)c(Cl)cc1Cl`, the compound was called inactive.
Same read-out and setting: as for `Nc1c(Oc2ccccc2)cc(O)c2c1C(=O)c1ccccc1C2=O`, the entry is “inactive”.
On to `O=S1(=O)OC(c2cc(Br)c(O)c(Br)c2)(c2cc(Br)c(O)c(Br)c2)c2ccccc21`, for which the AC50 was 18.1 µM (active).
As to `CCC[CH2][Sn]([Cl])([Cl])[CH2]CCC`, the concentration at half-maximal activity (AC50) is 19.6 µM (active).
Still for that read-out and setting: the figure for `O=C1c2ccccc2C(=O)C1C(=O)C(c1ccccc1)c1ccc(Cl)cc1` (configuration not stated) is 26.4 µM (active); for `O=[N+]([O-])c1ccc(Cl)c([N+](=O)[O-])c1` it is 11.9 µM (active).
In the case of `CC(C)=CC1C(C(=O)OCc2cccc(Oc3ccccc3)c2)C1(C)C` (configuration not stated), the compound was called inactive.
On the same count and under the same terms, as for `OC(Cc1ccccc1Cl)(Cn1cncn1)C1(Cl)CC1` (configuration not stated), the entry is “inactive”; as for `C#CCOC(=O)/C=C(C)/C=C/CC(C)CCCC(C)C` (configuration not stated), “inactive”.
Regarding `N#CS`, the result was inactive.
Regarding `Cc1cc(C(C)(C)c2ccc(O)c(C)c2)ccc1O`, the result was inactive.
In the case of `Cc1ccc2nc3sc(=O)sc3nc2c1`, the AC50 is 0.363 µM (active).
Regarding `OC(Cc1ccccc1Cl)(Cn1[nH]cnc1=S)C1(Cl)CC1` (configuration not stated), the result was inactive.
The same measure, in the same setting: the entry for `[Cl][Sn]([c]1ccccc1)([c]1ccccc1)[c]1ccccc1` is “inactive”; for `O=C(CCl)Nc1ccccc1` it is “inactive”.
For `Nc1ccc(N)cc1`, the AC50 is 25 µM (active).
Regarding `O=c1oc2ccccc2c(O)c1C(CC(O)c1ccc(-c2ccc(Br)cc2)cc1)c1ccccc1` (configuration not stated), the compound was classed as inactive.
